The whole screen tested about 5,500 compounds, of which about 2,000 (36%) were called active. Not shown: some 18% with an inconclusive outcome. Rule as the data show it: active = normalized growth mostly below about 0.91 (no sharp cut-off); inconclusive = no clear call, values can overlap the other calls; inactive = mostly above about 0.92. The list shows a part of the results.
Assay: chemical genetic growth profiling, strain panel (AID 1159580);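 also: tested at 20 µM; growth read once vehicle control cultures reached saturation at 30 °C; 1 = growth at the plate median or of vehicle wells; lower values mean less growth of the strain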
Conditions: S. cerevisiae deletion strains, growth OD

Measured: normalized growth

Clc1cccc(Cl)c1C1CC(c2ccccc2)=Nc2ccccc2S1 (stereo unspecified)
inactive: locus YAR019C, strain CDC15, active compounds read low 0.986 | locus YBL105C, strain PKC1, active compounds read low 0.986 | locus YBR135W, strain CKS1, active compounds read low 0.993 | locus YBR136W, strain MEC1, active compounds read low 0.962 | locus YBR160W, strain CDC28, active compounds read low 0.988 | locus YDL017W, strain CDC7, active compounds read low 0.98 | locus YDL028C, strain MPS1, active compounds read low 0.99 | locus YDL101C, strain DUN1, active compounds read low 0.984 | locus YDL108W, strain KIN28, active compounds read low 0.989 | locus YDL132W, strain cdc53, active compounds read low 0.994 | locus YDL214C, strain PRR2, active compounds read low 0.978 | locus YDR052C, strain DBF4, active compounds read low 0.982 | locus YDR054C, strain cdc34, active compounds read low 0.978 | locus YDR226W, strain ADK1, active compounds read low 0.982 | locus YDR477W, strain SNF1, active compounds read low 0.979 | locus YER123W, strain YCK3, active compounds read low 0.981 | locus YER133W, strain GLC7, active compounds read low 0.981 | locus YFL009W, strain cdc4, active compounds read low 0.989 | locus YFL029C, strain CAK1, active compounds read low 0.98 | locus YFR003C, strain YPI1, active compounds read low 0.989 | locus YFR019W, strain FAB1, active compounds read low 0.986 | locus YFR028C, strain CDC14, active compounds read low 0.985 | locus YGR040W, strain KSS1, active compounds read low 0.967 | locus YGR052W, strain FMP48, active compounds read low 1.07 | locus YGR092W, strain DBF2, active compounds read low 0.989 | locus YHR030C, strain SLT2, active compounds read low 0.987 | locus YHR079C, strain IRE1, active compounds read low 0.992 | locus YHR082C, strain KSP1, active compounds read low 1.02 | locus YHR205W, strain SCH9, active compounds read low 0.936 | locus YIL147C, strain SLN1, active compounds read low 0.981 | locus YJL095W, strain BCK1, active compounds read low 1 | locus YJL128C, strain PBS2, active compounds read low 0.958 | locus YJL157C, strain FAR1, active compounds read low 0.988 | locus YJR016C, strain ILV3, active compounds read low 0.992 | locus YJR066W, strain TOR1 (second series), active compounds read low 0.95 | locus YJR066W, strain TOR1, active compounds read low 0.991 | locus YKL048C, strain ELM1, active compounds read low 0.982 | locus YKL067W, strain YNK1, active compounds read low 0.974 | locus YKL101W, strain HSL1, active compounds read low 0.966 | locus YKL193C, strain SDS22, active compounds read low 0.991 | locus YKL203C, strain TOR2, active compounds read low 1.02 | locus YLR113W, strain HOG1, active compounds read low 0.93 | locus YLR133W, strain CKI1, active compounds read low 0.977 | locus YLR403W, strain SFP1, active compounds read low 0.973 | locus YML070W, strain DAK1, active compounds read low 0.981 | locus YMR001C, strain CDC5, active compounds read low 0.986 | locus YMR205C, strain PFK2 (second series), active compounds read low 0.979 | locus YMR277W, strain FCP1, active compounds read low 0.991 | locus YNL006W, strain LST8, active compounds read low 0.995 | locus YNL020C, strain ARK1, active compounds read low 0.985 | locus YNL161W, strain CBK1, active compounds read low 0.981 | locus YNL183C, strain NPR1, active compounds read low 0.997 | locus YNL207W, strain RIO2, active compounds read low 0.985 | locus YNL222W, strain SSU72, active compounds read low 0.995 | locus YNL307C, strain MCK1 (second series), active compounds read low 0.999 | locus YOL078W, strain AVO1, active compounds read low 0.99 | locus YOL136C, strain PFK27, active compounds read low 0.973 | locus YOR061W, strain CKA2, active compounds read low 0.978 | locus YOR119C, strain RIO1, active compounds read low 0.997 | locus YOR231W, strain MKK1, active compounds read low 0.988 | locus YOR329C, strain SCD5, active compounds read low 0.978 | locus YPL031C, strain PHO85, active compounds read low 0.982 | locus YPL153C, strain RAD53, active compounds read low 0.982 | locus YPL204W, strain HRR25, active compounds read low 0.99 | locus YPL209C, strain IPL1, active compounds read low 0.988 | locus YPL256C, strain CLN2, active compounds read low 0.947 | locus YPR025C, strain CCL1, active compounds read low 0.987 | locus YPR106W, strain ISR1, active compounds read low 0.981 | locus YPR111W, strain DBF20, active compounds read low 0.983 | strain NNK1, active compounds read low 0.99 | strain TSCII, active compounds read low 0.986

Reference: PubChem BioAssay AID1159580 (chemical genetic matrix, 2015)
